MOR-DOR inv ag-1: inverse agonists of MOR-DOR heterodimerization, primary screen, cell-based, luminescence | AID 504357, 2011 | inhibition, % at 9.3 µM | 340,000 compounds, 0.21% hits | cell-based MOR-DOR heterodimer luminescence, inverse agonism; in the data active means inhibition above about 22%, passing the limit was not always enough;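 further: 0% = cells with DMSO and 100% = wells without cells with DMSO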
MOR-DOR ag-1: agonists of OPRM1-OPRD1 heterodimerization, primary screen, cell-based, luminescence; Mu-type opioid receptor (Homo sapiens) + Delta-type opioid receptor (Homo sapiens), …; activation, % at 9.3 µM; 340,000 compounds, 0.3% hits; cells; in the data active means activation above about 18%;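 further: 0% = vehicle-treated cells and 100% = reference agonist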
HTR5A inv ag: HTR5A inverse agonists in luminescence cell assay, primary screen, counter-screen for OPRM1-OPRD1 heterodimer inverse agonist project, full-deck HTS; 5-hydroxytryptamine receptor 5A (Homo sapiens), P47898; HTR5A cell line, inverse agonism; inhibition, % at 9.3 µM; 340,000 compounds, 0.083% hits; in the data active means inhibition mostly above about 23%, no sharp cut-off; inactive means mostly below about 18%;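 further: 0% = cells with DMSO and 100% = no-cell wells with DMSO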
HTR5A ag: HTR5A agonists in luminescence cell assay, primary screen, counter-screen for OPRM1-OPRD1 heterodimer agonist project, full-deck HTS | 5-hydroxytryptamine receptor 5A (Homo sapiens), P47898 | cell-based | activation, % at 9.3 µM | 340,000 compounds, 0.61% hits | AID 504692, 2011; in the data active means activation mostly above about 9.5%, no sharp cut-off; inactive means mostly below about 7.6%;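 further: 0% = cells with vehicle only and 100% = reference agonist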
OPRM1-D1 inv cf: inverse agonists of MOR-DOR heterodimerization, confirmation, cell-based, luminescence. inhibition, % at 9.3 µM. 580 compounds, 20% hits. shares compounds with MOR-DOR inv ag-1. cells expressing OPRM1/OPRD1 heterodimer; in the data active means inhibition above about 32%;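 further: 0% = cells with DMSO and 100% = wells lacking cells with DMSO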
HTR5A inv ctr2: HTR5A inverse agonists, counter-screen for OPRM1-OPRD1 inverse agonist project, cell-based, luminescence. HTR5A-expressing cells, inverse agonism. 580 tested, under 10 active. shares compounds with MOR-DOR inv ag-1. inhibition, % at 9.3 µM;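 further: 0% = cells with DMSO and 100% = no-cell wells with DMSO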
MOR-DOR inv ag-2: inverse agonists of MOR-DOR heterodimerization, counter-screen for HTR5A inverse agonist project, cell-based, luminescence | inhibition, % at 9.3 µM | shares compounds with HTR5A inv ag | 190 tested, under 10 active | U2OS counter-screen cells, complementation luminescence;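 further: 0% = cells with DMSO and 100% = wells without cells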
HTR5A inv confrm: HTR5A inverse agonists, retest of hits, confirmation, cell-based, luminescence | shares compounds with HTR5A inv ag | HTR5A-expressing cells, inverse agonism | inhibition, % at 9.3 µM | 190 tested, under 10 active;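 further: 0% = cells with DMSO and 100% = no cells with DMSO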
MOR-DOR ag-2: OPRM1-OPRD1 heterodimerization promoters, counter-screen for HTR5A agonist project, cell-based, luminescence | 800 compounds, 13% hits | activation, % at 9.3 µM | U2OS counter-screen cells, complementation luminescence, 3 h | AID 504913, 2011 | shares compounds with HTR5A ag; in the data active means activation above about 18%
HTR5A ag conf: HTR5A agonists, retest of hits, confirmation, cell-based, luminescence; shares compounds with HTR5A ag; HTR5A agonist cell assay; activation, % at 9.3 µM; 800 compounds, 17% hits; in the data active means activation above about 17%;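 further: 0% = cells with vehicle only and 100% = full reference agonist response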
Active calls of the source: *. Hits are enriched below; roughly 1.1% of the tested compounds scored in any of these assays. Unless noted, how the calls were made is not given here.

Results for CN1CCN(c2c(F)cc([N+](=O)[O-])c(N)c2Br)CC1 ?
MOR-DOR inv ag-1: 16; MOR-DOR ag-1: -3; HTR5A inv ag: 34*; HTR5A ag: -12; MOR-DOR inv ag-2: 8; HTR5A inv confrm: 1

What do the screens show for `CNCCc1c[nH]c2ccc(O)cc12`?
MOR-DOR inv ag-1: 9; MOR-DOR ag-1: -2; HTR5A inv ag: -304; HTR5A ag: 124*; MOR-DOR ag-2: 3; HTR5A ag conf: 6

What do the screens show for `COC(=O)C1=C(c2ccc(F)cc2F)C[C@@H]2CC[C@H]1N2C(=O)NCc1ccc2c(c1)OCO2`?
MOR-DOR inv ag-1: 16; MOR-DOR ag-1: -3; HTR5A inv ag: 14; HTR5A ag: 21*; MOR-DOR ag-2: 4; HTR5A ag conf: -1

How did Cc1[nH]c2ccccc2c1C(=O)CN1CC=C(c2ccccc2)CC1 do in these assays?
MOR-DOR inv ag-1: 4; MOR-DOR ag-1: -1; HTR5A inv ag: 5; HTR5A ag: -2

How did O=[N+]([O-])c1cc(Cl)c(Cl)cc1Cl do in these assays?
MOR-DOR inv ag-1: 12; MOR-DOR ag-1: -2; HTR5A inv ag: -10; HTR5A ag: 2

What do the screens show for `COCCCn1c(N)c(C(=O)OCCOC)c2nc3ccccc3nc21`?
MOR-DOR inv ag-1: 20; MOR-DOR ag-1: -5; HTR5A inv ag: 7; HTR5A ag: -3

How did O=C(COC(=O)Cc1ccccc1)NNC(=O)c1ccc([N+](=O)[O-])cc1 do in these assays?
MOR-DOR inv ag-1: 9; MOR-DOR ag-1: -2; HTR5A inv ag: 1; HTR5A ag: 0

How did C[C@]12CCC3C(CC[C@H]4C[C@@H](O)CC[C@]34C)[C@H]1C=CC2=O (stereo partly drawn) do in these assays?
MOR-DOR inv ag-1: 0; MOR-DOR ag-1: 0; HTR5A inv ag: 14; HTR5A ag: -4

Results for COc1ccc(CNC(=O)C(NC(C)=O)C(C)C)cc1OC (stereo not drawn) ?
MOR-DOR inv ag-1: 10; MOR-DOR ag-1: -2; HTR5A inv ag: 18*; HTR5A ag: -7; MOR-DOR inv ag-2: 5; HTR5A inv confrm: -8

Results for COc1cc(CNCCc2c[nH]c3ccccc23)cc(OC)c1 ?
MOR-DOR inv ag-1: 17; MOR-DOR ag-1: -4; HTR5A inv ag: -57; HTR5A ag: 15*; MOR-DOR ag-2: 369*; HTR5A ag conf: 2

What do the screens show for `C=C(C)[C@@]12OC3(c4ccccc4)O[C@@H]1C1[C@@H]4O[C@]4(CO)[C@@H](O)[C@]4(O)C(=O)C(C)=C[C@H]4[C@@]1(O3)[C@H](C)[C@H]2OC(=O)/C=C/C=C/c1ccccc1` (stereo partly drawn)?
MOR-DOR inv ag-1: 12; MOR-DOR ag-1: -2; HTR5A inv ag: 4; HTR5A ag: 33*; MOR-DOR ag-2: -4; HTR5A ag conf: -2

How did C[C@H]1CCC/C=C/C2C[C@H](O)CC2[C@H](O)/C=C/C(=O)O1 (stereo partly drawn) do in these assays?
MOR-DOR inv ag-1: 38*; MOR-DOR ag-1: -7; HTR5A inv ag: -2; HTR5A ag: 1; OPRM1-D1 inv cf: 19; HTR5A inv ctr2: -3

What do the screens show for `COc1ccc(CNC(=O)/C=C/c2ccc3[nH]cc(CCN(C)C)c3c2)cc1`?
MOR-DOR inv ag-1: -2; MOR-DOR ag-1: 0; HTR5A inv ag: -63; HTR5A ag: 5

Results for CCCCn1c(N)c(C(=O)NCCN2CCOCC2)c2nc3ccccc3nc21 ?
MOR-DOR inv ag-1: 15; MOR-DOR ag-1: -3; HTR5A inv ag: -1; HTR5A ag: 0

What do the screens show for `C=C1N2CCC(CC2)C1(O)c1ccc(C)c(C)c1` (stereo not drawn)?
MOR-DOR inv ag-1: 12; MOR-DOR ag-1: -2; HTR5A inv ag: -13; HTR5A ag: 6

How did CCCN(CCC)[C@@H]1CCc2cccc(O)c2C1 do in these assays?
MOR-DOR inv ag-1: 5; MOR-DOR ag-1: -1; HTR5A inv ag: -152; HTR5A ag: 43*; MOR-DOR ag-2: 1; HTR5A ag conf: 67*

How did COc1ccc(-c2nn(CCC#N)cc2C(=O)NCc2ccccc2)cc1[N+](=O)[O-] do in these assays?
MOR-DOR inv ag-1: 6; MOR-DOR ag-1: -1; HTR5A inv ag: -11; HTR5A ag: 4

How did CCOC(=O)c1c(NS(=O)(=O)c2ccccc2)n(CCCOC)c2nc3ccccc3nc12 do in these assays?
MOR-DOR inv ag-1: 46*; MOR-DOR ag-1: -10; HTR5A inv ag: -29; HTR5A ag: -3; OPRM1-D1 inv cf: -51; HTR5A inv ctr2: -118

What do the screens show for `Cc1cccc(CCNCc2cc3cccc(C)c3[nH]c2=O)c1`?
MOR-DOR inv ag-1: -3; MOR-DOR ag-1: 1; HTR5A inv ag: -54; HTR5A ag: 15*; MOR-DOR ag-2: 1; HTR5A ag conf: 2

Results for CCOC(=O)C1(c2ccccc2)CCN(CCC(=O)Nc2ccc(C(=O)OC)cc2)CC1 ?
MOR-DOR inv ag-1: -21; MOR-DOR ag-1: 5; HTR5A inv ag: -4; HTR5A ag: 2

What do the screens show for `COC(=O)c1c(N)n(Cc2ccc(OC)cc2)c2nc3ccccc3nc12`?
MOR-DOR inv ag-1: 32*; MOR-DOR ag-1: -7; HTR5A inv ag: -13; HTR5A ag: -2; OPRM1-D1 inv cf: -15; HTR5A inv ctr2: 0

Results for Cc1ccccc1-n1c(C)nc2ccsc2c1=O ?
MOR-DOR inv ag-1: 13; MOR-DOR ag-1: -2; HTR5A inv ag: 0; HTR5A ag: -2

How did CN1CCc2nc(SCc3ccccc3Br)c(C#N)cc2C1 do in these assays?
MOR-DOR inv ag-1: 8; MOR-DOR ag-1: -2; HTR5A inv ag: -39; HTR5A ag: -5

What do the screens show for `COCCOC(=O)c1c(N)n(Cc2ccco2)c2nc3ccccc3nc12`?
MOR-DOR inv ag-1: 29*; MOR-DOR ag-1: -5; HTR5A inv ag: 3; HTR5A ag: -1; OPRM1-D1 inv cf: 3; HTR5A inv ctr2: 5

High-throughput results deposited in PubChem BioAssay by The Scripps Research Institute Molecular Screening Center.
